Bioassay records deposited in PubChem by several laboratories.
Compounds with a hit are over-represented: about 2.4% of the library has one in this group of screens.
m5-HT2A agonist: mouse HTR2A agonism via beta-arrestin recruitment; P35363; CHO-K1 mHTR2A beta-arrestin complementation, luminescence; percent of 30 µM serotonin response; activation, % at 7.6 µM; hit rate 0.66% among 360,000; AID 624169;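 active = activation above a run cutoff, the mean activation of all tested compounds plus 3 SD, cut at about 14% in these data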;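 also: 0% = plate median of compound wells and 100% = 30 µM serotonin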
ABHD5 PLIN5 PPI: inhibitors of human ABHD5-perilipin-5 interaction | Split G. princeps luciferase complementation, luminescence, 4 h | hit rate 0.78% among 360,000 | inhibition, % at 4 µM | Q00G26+Q8WTS1;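 active = inhibition above the mean inhibition across every tested compound plus 3 SD, cut at about 22% in these data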;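 also: 0% = DMSO only wells and the 100% control is not disclosed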
TLR4 MyD88 comp: blocks binding of human TLR4 to MyD88. inhibition, % at 8.4 µM. hit rate 0.18% among 200,000. HeLa CL3-4 TLR4/MyD88 BLA complementation, FRET ratio. O00206+Q99836; in the data active = inhibition above about 25%;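 also: 0% = vehicle and 100% = reference inhibitor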
CRFR2-BP antag: CRF-BP/CRF-R2 complex antagonism. inhibition, % at 11.8 µM. HEK293 CRF-R2/CRF-BP, CRF-induced calcium fluorescence. hit rate 0.59% among 350,000;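 active = inhibition of the ligand-induced calcium signal above about 50% at the single tested concentration, limit read from the data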
TLR9-MyD88 block: TLR9-MyD88 interaction inhibition; AID 504734; inhibition, % at 4.98 µM; hit rate 0.21% among 340,000; CHO BLA complementation TLR9-MyD88, CCF4 FRET ratio; Q9NR96+Q99836;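 active = inhibition above the mean over all tested compounds plus 3 SD, cut at about 21% in these data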;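 also: 0% = DMSO only wells and 100% = clavulanate BLA inhibitor control wells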
NOD2 RIPK2 PPI: NOD2-RIPK2 protein interaction inhibition; O43353; CHO BLA complementation NOD2-RIPK2, CCF4 ratio; inhibition, % at 4.98 µM; hit rate 0.38% among 360,000; in the data active = inhibition above about 21%;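 also: 0% = vehicle only and 100% = reference blocker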
ABHD5 PLIN5 conf: confirmation of human ABHD5-PLIN5 interaction inhibitors. shares compounds with ABHD5 PLIN5 PPI. inhibition, % at 4 µM. hit rate 67% among 2,200. biochemical ABHD5-PLIN5 interaction, luminescence; in the data active = inhibition above about 23%;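 also: 0% = DMSO vehicle wells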
HNF4 counter: active in HNF4 split-luciferase counter-screen for ABHD5-PLIN5 inhibitors; HNF4 dimerization, luminescence, biochemical; hit rate 77% among 2,200; inhibition, % at 4 µM; shares compounds with ABHD5 PLIN5 PPI;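 active = mean inhibition across replicate wells exceeding the computed hit threshold, cut at about 13% in these data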;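 also: light from luciferase halves that rejoin when HNF4 fusion proteins dimerize; 0% = DMSO only wells and the 100% control is not given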
Starred values were filed as active, the others as inactive.

CCOC(=O)C1C(=O)NC(SC)=C(C#N)C1c1ccccc1F (stereo not given) was read as m5-HT2A agonist -0.5, ABHD5 PLIN5 PPI -2.2, TLR4 MyD88 comp 2.5, CRFR2-BP antag 6.7, TLR9-MyD88 block 3.7 and NOD2 RIPK2 PPI -3.6.
`COc1ccccc1NC(=O)Nc1nnc([C@H]2C[C@H](O)[C@@H](CO)O2)s1` gave m5-HT2A agonist -4.9, ABHD5 PLIN5 PPI -0.2 and NOD2 RIPK2 PPI -2.5.
`CC1CCCCN1S(=O)(=O)c1ccc(C(=O)N(CCCN(C)C)c2nc3ccc(Br)cc3s2)cc1` (stereo not given) gave m5-HT2A agonist -11.8, ABHD5 PLIN5 PPI 24.2*, CRFR2-BP antag -23.0, TLR9-MyD88 block -8.2, NOD2 RIPK2 PPI 9.6, ABHD5 PLIN5 conf 14.9 and HNF4 counter 9.3.
c1ccc(COc2ccc(-c3cc4nc(NCCCn5ccnc5)ccn4n3)cc2)cc1 was read as m5-HT2A agonist 1.0, ABHD5 PLIN5 PPI 4.3 and NOD2 RIPK2 PPI 7.2.
Screening O=C1Cc2ccccc2Sc2c(OCCN3CCCCC3)cccc21 returned m5-HT2A agonist -1.1, ABHD5 PLIN5 PPI 24.8*, TLR4 MyD88 comp 2.1, CRFR2-BP antag -17.0, TLR9-MyD88 block -1.1, NOD2 RIPK2 PPI 9.9, ABHD5 PLIN5 conf 4.3 and HNF4 counter 12.3.
CCCCCc1c(-c2ccc(OC)cc2)ncn1CCc1ccccc1OC was read as m5-HT2A agonist -9.0, ABHD5 PLIN5 PPI 0.1 and NOD2 RIPK2 PPI 4.2.
O=C(O)/C=C/C(=O)c1ccc2c(c1)CCc1ccccc1-2 was read as m5-HT2A agonist -3.4, ABHD5 PLIN5 PPI 94.8*, CRFR2-BP antag -13.9, TLR9-MyD88 block 11.7, NOD2 RIPK2 PPI 11.5, ABHD5 PLIN5 conf 104.3* and HNF4 counter 110.3*.
For CC1(C)OC(=O)C2=C(C[C@@H](C3CCCC3)O[C@H]2c2ccc(Cl)cc2)O1 the results were m5-HT2A agonist -3.5, ABHD5 PLIN5 PPI -3.7 and NOD2 RIPK2 PPI -10.2.
N#C/C(=C\c1ccccc1)C(=O)N1CCN(c2ccccc2F)CC1 was read as m5-HT2A agonist 0.5, ABHD5 PLIN5 PPI 37.9*, CRFR2-BP antag -38.7, TLR9-MyD88 block -1.4, NOD2 RIPK2 PPI 0.4, ABHD5 PLIN5 conf 51.9* and HNF4 counter 38.5*.
For CC(=O)c1c(C)[nH]c(C(=O)Nc2ccc(Cl)cc2)c1C the results were m5-HT2A agonist -6.0, ABHD5 PLIN5 PPI -7.9, CRFR2-BP antag -11.3, TLR9-MyD88 block 2.3 and NOD2 RIPK2 PPI -8.8.
N#C/C(=C\c1cccc(Br)c1)C(=O)N1CCCCC1 was read as m5-HT2A agonist -4.8, ABHD5 PLIN5 PPI 24.1*, CRFR2-BP antag -21.6, TLR9-MyD88 block 5.3, NOD2 RIPK2 PPI 11.1, ABHD5 PLIN5 conf 71.3* and HNF4 counter 53.4*.
For COc1ccc(CNC(=O)c2ccc(C(C)(C)C)cc2)cc1 the results were m5-HT2A agonist -4.4, ABHD5 PLIN5 PPI -4.3, TLR4 MyD88 comp 2.8, CRFR2-BP antag 27.8, TLR9-MyD88 block 8.9 and NOD2 RIPK2 PPI -4.1.
Cc1ccc(S(=O)(=O)N2[C@@H](c3cccc(Cl)c3)C(C(=O)OC(C)(C)C)=CC[C@H]2c2cccc(Cl)c2)cc1 was read as m5-HT2A agonist 3.2, ABHD5 PLIN5 PPI -4.0 and NOD2 RIPK2 PPI -8.2.
COC(=O)Nc1ncc(CN2CCc3ccccc3C2)s1 was read as m5-HT2A agonist 2.5, ABHD5 PLIN5 PPI 1.8, TLR4 MyD88 comp 8.4, CRFR2-BP antag 11.1, TLR9-MyD88 block -0.7 and NOD2 RIPK2 PPI -13.0.
O=C(CC1c2ccccc2C=C(c2ccsc2)N1c1ccc(-c2cccnc2)cc1)C1CC1 (stereo not given) was read as m5-HT2A agonist 3.0, ABHD5 PLIN5 PPI -2.2 and NOD2 RIPK2 PPI -5.4.
Cc1nnc(N=c2ssnc2Cl)o1 was read as m5-HT2A agonist 4.2, ABHD5 PLIN5 PPI 47.2*, CRFR2-BP antag 13.5, TLR9-MyD88 block 3.2, NOD2 RIPK2 PPI -9.2, ABHD5 PLIN5 conf 97.5* and HNF4 counter 110.1*.
`COCCn1c(=N)c(C(=O)NCc2ccco2)cc2c(=O)n3ccccc3nc21` gave m5-HT2A agonist 3.6, ABHD5 PLIN5 PPI 24.8*, TLR4 MyD88 comp -0.9, CRFR2-BP antag 4.6, TLR9-MyD88 block -4.3, NOD2 RIPK2 PPI -16.0, ABHD5 PLIN5 conf 6.7 and HNF4 counter 33.4*.
Screening CN(C)c1ccc(-c2[nH][nH]c(=O)c2NC(=O)c2ccccn2)cc1 returned m5-HT2A agonist -3.1, ABHD5 PLIN5 PPI 59.6*, NOD2 RIPK2 PPI 4.9, ABHD5 PLIN5 conf 6.8 and HNF4 counter 44.9*.
COC(=O)C(=C/C(C)=C/c1cccnc1)C(=O)OC was read as m5-HT2A agonist 2.4, ABHD5 PLIN5 PPI 33.7*, TLR4 MyD88 comp 8.0, CRFR2-BP antag -3.5, TLR9-MyD88 block 9.1, NOD2 RIPK2 PPI 1.2, ABHD5 PLIN5 conf 54.2* and HNF4 counter 53.2*.
For O=C1OC(NC(=O)c2ccccc2)C(n2cc(CO)nn2)=C1Cl (stereo not given) the results were m5-HT2A agonist -0.3, ABHD5 PLIN5 PPI 64.3*, TLR4 MyD88 comp -4.4, CRFR2-BP antag 3.2, TLR9-MyD88 block 0.0, NOD2 RIPK2 PPI -5.6, ABHD5 PLIN5 conf 90.3* and HNF4 counter 102.6*.
`CCCCC[C@@H](/C=C/C1C(=O)C=C[C@H]1C/C=C\CCCC(=O)OC)OC(C)=O` (stereo not given in full) gave m5-HT2A agonist -2.3, ABHD5 PLIN5 PPI 27.5*, CRFR2-BP antag -0.7, TLR9-MyD88 block -1.9, NOD2 RIPK2 PPI 11.5, ABHD5 PLIN5 conf 41.9* and HNF4 counter 63.2*.
For Nc1sccc1C(=O)NCc1ccccc1 the results were m5-HT2A agonist -3.2, ABHD5 PLIN5 PPI 35.9*, NOD2 RIPK2 PPI 8.4, ABHD5 PLIN5 conf 13.9 and HNF4 counter 49.0*.
Cc1oc(-c2ccc(F)cc2)cc1-c1nn2c(-c3ccco3)nnc2s1 was read as TLR4 MyD88 comp -2.2.
`O=C(NCc1ccccc1)C(C1CC1)n1c(=O)c(-c2ccco2)nc2ccccc21` (stereo not given) gave m5-HT2A agonist -1.8, ABHD5 PLIN5 PPI 38.2*, NOD2 RIPK2 PPI -3.5, ABHD5 PLIN5 conf 37.4* and HNF4 counter 12.9*.
